The panel holds about 83,000 compounds, 20% with a hit somewhere; the sample as a whole holds those more often.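 The test compound was applied at a single concentration to cells in 96-well plates for 48 hours, and percent growth was recorded.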 Values without a mark were called inactive. Activity calls are given as the source filed them. How the source made its calls: active means growth percent below 10; inactive means the rest.
Assays:
Test in all cases: NCI-60 one-dose screen, 48 h (100 = growth as untreated, 0 = no growth, -100 = all killed)
Settings in all cases: 10 µM unless noted
[1] = system: DU-145 prostate
[2] = system: K-562 leukemia
[3] = system: MALME-3M melanoma
[4] = system: MDA-MB-231 breast
[5] = system: RXF 393 renal
[6] = system: SF-268 CNS
[7] = system: SF-295 CNS
[8] = system: SF-539 CNS
[9] = system: UACC-257 melanoma
[10] = system: M14 melanoma
[11] = system: HCT-15 colon
[12] = system: HT29 colon
[13] = system: SNB-75 CNS
[14] = system: SNB-19 CNS
[15] = system: U251 CNS
[16] = system: PC-3 prostate
[17] = system: SK-MEL-5 melanoma
[18] = system: UACC-62 melanoma
[19] = system: LOX IMVI melanoma
[20] = system: SK-MEL-28 melanoma

| Compound | growth [1] | growth [2] | growth [3] | growth [4] | growth [5] | growth [6] | growth [7] | growth [8] | growth [9] | growth [10] | growth [11] | growth [12] | growth [13] | growth [14] | growth [15] | growth [16] | growth [17] | growth [18] | growth [19] | growth [20] |
| --- | --- | --- | --- | --- | --- | --- | --- | --- | --- | --- | --- | --- | --- | --- | --- | --- | --- | --- | --- | --- |
| COCCn1cc(-c2csc(-c3c[nH]c4ccc(Br)cc34)n2)c2cccnc21 | 46.7% | 0.0972% (active) | 53.1% | 4.45% (active) | 58.9% | 44.3% | 17.7% | 45.5% | 28.9% | 14.3% | 13.1% | 18.2% | 39.7% | 55.6% | 36.5% | 16% | 19.9% | 44.7% | -10.7% (active) | 52.3% |
| C#CCO[C@H]1CC(CC#C)(CC#C)C(=O)[C@@H]2[C@H]1[C@H]1C[C@@H]3[C@@]4(C)CCC[C@@](C)(C(=O)OC)[C@@H]4CC[C@@]23C=C1C(C)C | 97.7% | 88.9% | -35.9% (active) | 89.3% | 102% | 92.9% | 101% | 85.4% | 94.3% | 95.5% | 98.2% | 55.7% | 93.9% | 93.4% | 96.3% | 58.8% | 101% | 78.6% | -86.6% (active) | 99.1% |
| O=C1/C(=C/c2ccccc2F)CN(C(=O)C(Cl)Cl)C/C1=C\c1ccccc1F | -63.4% (active) | -2.29% (active) | -47% (active) | -49.1% (active) | -76.3% (active) | -0.301% (active) | -46.2% (active) | -85.9% (active) | -17.5% (active) | -43.7% (active) | -66.5% (active) | 3.2% (active) | -18.4% (active) | -84.1% (active) | -85.1% (active) | -41.3% (active) | -77% (active) | -59% (active) | -86.4% (active) | -58.9% (active) |
| Cc1c(Cl)cccc1C(=O)Nc1nc2c(s1)CN(C(=O)c1ccc(C(F)(F)F)cc1)CC2 | 15.7% | 10.3% | 44.6% | 34.4% | 21.9% | 38.4% | 25.1% | -24.5% (active) | 63.7% | 10.2% | 15% | 1.63% (active) | 6.65% (active) | 34.6% | 17.7% | 7.45% (active) | 8.01% (active) | 37.6% | 20.2% | 59.1% |
| Cc1ccc(CNc2c3ccccc3nc3ccccc23)cc1 | 33.5% | 2.99% (active) | 16.2% | 43.2% | 10.1% | 51.9% | 31.3% | 18.1% | 39.4% | 28% | 15.6% | 10.3% | 41.7% | 29.7% | 26% | 24.3% | 30.1% | 43.4% | 11.8% | 59.5% |
| Cc1ccc(/C=C(\C#N)n2nnc3cc(F)c(F)cc32)cc1 | -3.37% (active) | 4.34% (active) | 33% | 12% | -0.406% (active) | 23.4% | 36.6% | -25.5% (active) | 38% | -27.7% (active) | 14.6% | 5.95% (active) | -15.2% (active) | 31.9% | 24.4% | 21.3% | 16.4% | 34.7% | -17.6% (active) | 39.5% |
| CC1(C)[C@@H](O[C@@H]2OC[C@@H](O[C@@H]3O[C@H](CO)[C@@H](O)[C@H](O)[C@H]3O[C@@H]3OC[C@@H](O)[C@H](O)[C@H]3O)[C@H](O)[C@H]2O[C@@H]2O[C@H](CO)[C@@H](O)[C@H](O)[C@H]2O)CC[C@]2(C)[C@H]3CC[C@]45OC[C@@]6(CC[C@](C)(C=O)C[C@H]64)[C@H](O)C[C@@]5(C)[C@]3(C)CC[C@@H]12 | -82.1% (active) | -18% (active) | -79.8% (active) | -59.5% (active) | -77.2% (active) | -55.1% (active) | -89% (active) | -22.6% (active) | -87.1% (active) | -85% (active) | -46.4% (active) | -85.3% (active) | -78.5% (active) | -68.4% (active) | -89.8% (active) | -85.1% (active) | -27.7% (active) | -71.8% (active) | -73.2% (active) | -76.4% (active) |
| Cc1ccc2nc(NC(=O)CSc3nc(-c4ccccc4)c(C#N)c4nnnn34)sc2c1 | 119% | 97.8% | 109% | 113% | 120% | 113% | 103% | 100% | 108% | 99.5% | 113% | 106% | 96.6% | 102% | 104% | 99.7% | 102% | 94.7% | 96.3% | 111% |
| NC(=O)c1cnc(Nc2cccc(N)c2)nc1NCCCNC(=O)C1CCC1 | 75.9% | 52% | 80.3% | 50.1% | 21.4% | 76.2% | 69.3% | 5.4% (active) | 107% | 55.4% | 101% | 92.9% | 53.8% | 82.8% | 64.8% | 72.4% | 84.6% | 70% | 68.7% | 92% |
| COc1ccc(C(=O)c2cc3c(N)c(C(=O)Nc4ccccc4)sc3nc2C)cc1 | 17.7% | 8.08% (active) | 62.7% | 23.3% | -2.82% (active) | 51.4% | 26.9% | -5.08% (active) | 70.7% | 13.1% | 18.7% | 14.9% | 28.2% | 25.2% | 17.8% | 24.3% | 17.2% | 30.5% | 53.6% | 59.8% |
| O=C1/C(=C2\SC(=S)N(C3CC3)C2=O)SC(=S)N1C1CC1 | 105% | 103% | 99.2% | 101% | 97.3% | 95.1% | 98.6% | 103% | 94.9% | 96.3% | 101% | 107% | 81.9% | 99.2% | 99.6% | 92% | 97.4% | 94.6% | 88.8% | 106% |
| CN(C)CCCC1(c2ccc(F)cc2)OCc2cc(-c3cc4ccccc4s3)ccc21 (stereo not given) | 18% | -17.5% (active) | -77.4% (active) | -42.4% (active) | 34.8% | 38.3% | 70.4% | -58.8% (active) | -29.1% (active) | -68.7% (active) | -49% (active) | -67.1% (active) | 25.2% | 71.2% | -83% (active) | 28.8% | 60.9% | -62.1% (active) | -93.6% (active) | -87.5% (active) |
| COc1cccc(CNc2c3ccccc3nc3ccccc23)c1 | 53.3% | 6.57% (active) | 44% | 49.9% | 13.8% | 71.2% | 36% | 19.4% | 55% | 35.2% | 24.4% | 18.7% | 56.9% | 36% | 38.7% | 38.9% | 57.6% | 63.5% | 19.8% | 81.2% |
| Cc1ccc(-c2csc(N(C(=O)N3CCN(c4cc5c(cc4F)c(=O)c(C(=O)O)cn5C4CC4)CC3)c3ccccc3)n2)cc1 | 21.4% | 13.5% | 3.95% (active) | 24.2% | 4.05% (active) | 20.4% | 2.22% (active) | -0.211% (active) | 9.78% (active) | 21.1% | 7.57% (active) | 3.8% (active) | 18.6% | 15.7% | 12.6% | 11.8% | -57.2% (active) | 1.23% (active) | 7.08% (active) | 32.3% |
| CC1(C)N=C(N)N=C(N)N1c1ccc(CCCCc2ccccc2)c(Cl)c1 | 27% | 18% | 52.2% | 42.5% | 30.6% | 19.6% | 29.6% | -3.79% (active) | 3.22% (active) | 33.5% | 20.5% | -11.2% (active) | 18.3% | 21.4% | 3.58% (active) | 6.3% (active) | -76.1% (active) | 8.84% (active) | 8.69% (active) | 25.2% |

Reference: PubChem BioAssay (NCI)
